The results in this text go back to PubChem BioAssay (NCI).

About 83,000 compounds went through this panel and 20% of them were active in at least one assay; those are over-represented in the sample as a whole.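 Cells were grown in 96-well plates and exposed to the test compound at a single concentration for 48 hours; results are reported as percent growth, with values below 10 considered active.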 Calls of active or inactive are those of the source.

The subject of this test is MDA-MB-468 breast. In words: NCI-60 one-dose screen, 48 h (100 = growth as untreated, 0 = no growth, -100 = all killed). The conditions noted are these: 10 µM unless noted.
For the compound `CCN(C(=O)N1CCN(c2cc3c(cc2F)c(=O)c(C(=O)O)cn3C2CC2)CC1)c1nc(-c2ccc(Cl)cc2)cs1`, the growth was -2.66% (active).

As for `COc1ccc(-c2nc(-c3nc4cc(Cl)c(Cl)cc4[nH]3)c3ccccn23)cc1`, the growth is 66.6% (inactive).

On to `O=C(/C=C/c1ccc(Br)cc1)c1ccc(-n2cc(CN3CCN(c4cc5c(cc4F)c(=O)c(C(=O)O)cn5C4CC4)CC3)nn2)cc1`, for which the growth is 92.2% (inactive).

`Cc1ccccc1-n1nnc(C(=O)Nc2nc(-c3ccccc3)c(-c3ccccc3)s2)c1C`: the growth is 61.9% [50 µM] (inactive).

Consider `CN1CCN(C(=O)[C@]23CCC(C)(C)C[C@H]2C2=CC[C@@H]4[C@@]5(C)C/C(=C/c6ccncc6)C(=O)C(C)(C)[C@@H]5CC[C@@]4(C)[C@]2(C)CC3)CC1`, for which the growth is 44.6% (inactive).

Take `COc1ccc2[nH]cc(-c3nonc3-c3c[nH]c4ccc(Br)cc34)c2c1`: the growth was 77.8% (inactive).

With `Nc1nc(Nc2ccccc2)n[nH]1`, the growth is 120% (inactive).

Take `[O-]/[N+](=C\C=C\c1ccccc1)c1ccccc1`: the growth was 113% (inactive).

As for `CN1CCN(c2cc(Nc3cc(C4CC4)[nH]n3)nc(Nc3ccc(CC(=O)NCc4cccc(F)c4)cc3)n2)CC1`, the growth is 98.8% (inactive).

Turning to `O=C(Nc1ccc(NS(=O)(=O)c2ccc(F)cc2)cc1)C12CC3CC(CC(C3)C1)C2`, the growth was 96.5% (inactive).

Regarding `CCOC(=O)C1CC(=O)c2cc(OC)c(OC)cc2C1` (centres undefined), the growth was 84.9% (inactive).

Take `CNc1nc(C)c(-c2nc(Nc3cccc(S(N)(=O)=O)c3)ncc2F)s1`: the growth is -38.3% (active).

As to `N#CCCCCCCCCCCC#N`, the growth was 112% (inactive).

As to `COc1ccc(/C=C2\CCCC3C2=Nc2ccccc2NC3c2ccc(OC)cc2)cc1` (centres undefined), the growth was 43.6% (inactive).

`CN(C)c1ccc(-c2c(NC(C)(C)C)nc3c(OCCc4ccccc4)cccn23)cc1`: the growth is -19.6% (active).

With `COc1cc(C(=O)/C(C)=C/c2c[nH]c3ccccc23)cc(OC)c1OC`, the growth is 11.4% (inactive).

`NC(=O)c1c(NC(=O)c2ccc(Cl)cc2)sc2c1CCC(=O)C2`: the growth was 88.5% (inactive).

Consider `C=C1CCC2C3(C)COC(c4ccccc4)OC3CCC2(C)C1C/C=C1/C(=O)OCC1O` (centres undefined), for which the growth is 30.6% (inactive).

Consider `COc1cnccc1-c1nc2ccc3[nH]ncc3c2c2c1CCCC2`, for which the growth was 39.6% (inactive).

As for `COC(=O)[C@]12CC[C@@H](C(=O)/C=C/c3cccnc3)[C@@H]1[C@H]1CC[C@@H]3[C@@]4(C)C/C(=C/c5cccnc5)C(=O)C(C)(C)[C@@H]4CC[C@@]3(C)[C@]1(C)CC2`, the growth is -76.1% (active).

`Cc1ccc(/C=C(\C#N)c2cc3ccccc3[nH]2)cc1`: the growth is 43.2% (inactive).

On to `O=C1/C(=C/c2ccccc2F)CNC/C1=C\c1ccccc1F`, for which the growth is -59.7% (active).

On to `C=C1C(=O)O[C@H]2[C@H]1CC/C(COC(=O)NCc1c[nH]c3ccc(Br)cc13)=C\CC[C@@]1(C)O[C@@H]21`, for which the growth is -58% (active).

In the case of `O=C(c1nc2ccccc2[nH]1)C1[C@@H](c2cccc(O)c2)C2CC3CCCCC3N2[C@@]12C(=O)Nc1cc(Cl)ccc12` (some centres undefined), the growth was 32.5% (inactive).

As for `O=C1NC(=O)C2C(=O)NC(=O)C1C21CCc2ccccc21` (centres undefined), the growth was 101% (inactive).

As to `CCN(CC)C(=O)C[N+](C)(C)CCOC(c1ccccc1)c1ccccc1`, the growth is 109% (inactive).

Turning to `COc1ccc(C(=O)NC(=O)Nc2ccc3c(c2)NC(=O)/C3=C\c2[nH]c(C)c(CCC(=O)O)c2C)c(F)c1`, the growth is 59.7% (inactive).

Take `CN(C)c1ccc([C@@H](C(=O)Nc2cccc([N+](=O)[O-])c2)N(C(=O)c2cc3ccccc3[nH]2)c2cccc([N+](=O)[O-])c2)cc1`: the growth is 97.8% (inactive).

Consider `Cc1cc(O)ccc1Sc1ccccc1[N+](=O)[O-]`, for which the growth is 95.3% (inactive).

For the compound `CCC(=C(c1ccc(OCCN2CCCCC2)cc1)c1ccc(OCCN2CCCCC2)cc1)c1ccc(Cl)cc1`, the growth is -77% (active).

Turning to `O=C(/C=C/c1ccc(Cl)nc1)c1ccc(Cl)cc1Cl`, the growth is 91.5% (inactive).

Consider `CC1OC(OC2C(OC3CCC4(C)C(CCC5(C)C4CC=C4C6CC(C)(C)CCC6(CO)C(O)CC45C)C3(C)C)OC(C(=O)O)C(OC3OC(COC4OC(CO)C(O)C(O)C4O)C(O)C(O)C3O)C2O)C(O)C(O)C1O` (centres undefined), for which the growth was -80.5% (active).

As for `O=C(CN1CCN(c2ccc(Cl)cc2)CC1)N1CCN(c2nnc(-c3ccc(Cl)cc3)c(-c3ccc(Cl)cc3)n2)CC1`, the growth is 87.5% (inactive).

For the compound `COc1ccc(-c2nnc(COc3ccc(NC(=O)Nc4cc(C(F)(F)F)cc(C(F)(F)F)c4)cc3F)o2)cc1`, the growth was -9.21% (active).
